# About 83,000 compounds went through this panel and 20% of them were active in at least one assay; those are over-represented in the sample as a whole.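 48-hour exposure, single concentration, 96-well plates; percent growth endpoint where 0 means no net growth. Active: below 10.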 Calls of active or inactive are those of the source.
# Tested on: KM12 colon
# Assay: NCI-60 one-dose screen, 48 h (100 = growth as untreated, 0 = no growth, -100 = all killed)
# Settings: 10 µM unless noted
# Method: Growth inhibition of the KM12 human tumor cell line is measured as a screen for anti-cancer activity. Cells are grown in 96 well plates and exposed to the test compound for 48 hours. Compounds are tested at a single concentration, which is 10^-5 M for most compounds. The reported endpoint is percent growth (GI% or GIPRCNT), where numbers from 0 - 100% represent growth inhibition, and numbers from -100% - 0 represent cell death. For example, a value of 40 represents 60% growth inhibition. A value of 0 means no net growth occurred over the course of the experiment. A value of -40 indicates 40% of cells at the beginning of the experiment died by the end of the experiment. A value of -100 means all cells are dead at the end of the experiment.
# NCI-60 Human Tumor Cell Lines Screen was performed using the standard one-dose NCI protocol, which is described in more detail at https://dtp.cancer.gov/discovery_development/nci-60/default.htm.
# Compounds with GIPRCNT values below 10 were considered active. Activity score was based on GIPRCNT using the following formula: […]
# Score is 0 for GIPRCNT values of 100 or above, 50 for GIPRCNT values of 0, and 100 for GIPRCNT values of -100.
row,SMILES,growth
1,NC(=O)CSc1nc(-c2ccc(F)cc2)cc(-c2ccco2)n1,106% (inactive)
2,COc1ccc(/C(C#N)=C/c2nc3c(N4CCOCC4)nc(Cl)nc3n2C)cc1OC,-0.417% (active)
3,O=c1c2cc(F)ccc2sc2c(NCCN3CCCC3)nc3ccccc3c12,39.5% (inactive)
4,O=C(Cn1cc(COc2ncnc3c2cnn3-c2ccccc2)nn1)Nc1cccc2ccccc12,93.8% (inactive)
5,O=C(O)CCC(=O)c1ccc(C2CCCCCC2)cc1,105% (inactive)
6,COC(=O)c1cc2c(n1Cc1ccccc1)-c1oncc1CCC2,63% (inactive)
7,CCOc1ccc2nc(C)cc(Nc3ccc(Br)cc3)c2c1,108% (inactive)
8,O=c1oc2ccc(Cl)cc2c(=O)n1-c1cc(C(F)(F)F)cc(C(F)(F)F)c1,-31.5% (active)
9,O=C(Nc1ccccc1O)c1ccc(Oc2cccc(C(=O)Nc3ccccc3O)c2)cc1,15.8% (inactive)
10,COc1cc(CNC(=O)Cc2ccccc2)ccc1OCc1cn(-c2ccc(F)cc2)nn1,108% (inactive)
11,O=c1c(-c2nc3ccccc3[nH]2)cc2ccccc2n1Cc1cn(Cc2ccc(N3CCOCC3)cc2)nn1,87.3% (inactive)
12,CC[C@]1(O)C[C@@H]2CN(CCc3c([nH]c4ccccc34)[C@@](C(=O)OC)(c3cc4c(cc3OC)N(C)[C@H]3[C@@](O)(C(=O)OC)[C@H](OC(C)=O)[C@]5(CC)C=CCN6CC[C@]43[C@@H]65)C2)C1,8.64% (active)
13,O=c1oc2ccc(Br)cc2c(=O)n1-c1ccc(Br)cc1F,-20% (active)
14,O=C(/C=C/c1ccc(C(F)(F)F)cc1)c1ccc(Nc2nc(NCCO)nc(N3CCOCC3)n2)cc1,-32.2% (active)
15,O=C(c1nc2ccccc2[nH]1)C1[C@@H](c2cccc(O)c2)C2CC3CCCCC3N2[C@@]12C(=O)Nc1cc(Cl)ccc12 (stereo not given in full),34.9% (inactive)
16,Cc1cc(Br)c(N)c(Br)c1,104% (inactive)
17,COc1cc(/C=C2\CN(C)C/C(=C\c3cc(CN4CCOCC4)c(O)c(OC)c3)C2=O)cc(CN2CCOCC2)c1O,37.4% (inactive)
18,COc1ccccc1N1C(=N)S/C(=C\c2ccc(OCc3ccccc3F)cc2)C1=O,71.2% (inactive)
19,CCOC(=O)c1cnc2c(C)cccc2c1Nc1ccc(C(C)=O)cc1,-34.7% (active)
20,O=C(/C=C/c1cccc(Cl)c1)OCc1ccc2cc1OCC#C/C=C\C#CCO2,104% (inactive)

row,SMILES,growth
1,CCN(CC)c1cc(C)c2cc(NC(=O)c3cccc(OC)c3)ccc2n1,88.5% (inactive)
2,CC(=O)Nc1nc2c(s1)CCc1c-2cn(S(=O)(=O)c2ccccc2)c1-c1ccccc1,54.9% (inactive)
3,C=C[C@@H]1CCC/C=C/[C@@H]2C[C@H](O)C[C@H]2[C@H](O)/C=C/C(=O)O1,-36.3% (active)
4,COc1ccc(Cn2c(Br)c3c(c2-c2cc(OC)c(OC)c(OC)c2)CCc2sc(NC(=O)c4ccc(OC)cc4)nc2-3)cc1,94.2% (inactive)
5,O=C(CN1C=NC2C(N3CCOCC3)=NC=NC21)c1ccc(Br)cc1 (stereo not given),107% (inactive)
6,CC(C)[C@H](NC(=O)Cn1cc(C(=O)O)nn1)C(=O)O,103% (inactive)
7,O=S1(=O)N(Cc2ccccc2)[C@@H](Cc2ccccc2)C2O[C@H]2[C@H](Cc2ccccc2)N1Cc1ccccc1 (stereo not given in full),40.2% (inactive)
8,O=C(Nc1ccc(Br)cc1F)c1cc(F)ccc1O,0.627% (active)
9,COc1nccc2cc3c(=O)n4c(cc5ccccc54)c(=O)n3c12,103% (inactive)
10,O=C(CSc1nc2ccccc2c(=O)n1-c1ccccc1)Nc1ccc(C(=O)/C=C/c2ccc(Cl)cc2)cc1,100% (inactive)
11,O=C(NC1C(O)OC(CO)C(O)C1O)NS(=O)(=O)c1ccc(Cl)cc1 (stereo not given),104% (inactive)
12,O=c1cc(NC2CCN(CCCc3ccccc3)CC2)c2cc(Cl)ccc2o1,0.149% (active)
13,O=C1c2ccccc2C(=O)c2c1ccc1[nH]c(CCl)nc21,22.9% (inactive)
14,Nc1ccc(-c2nn3c(CCC(=O)c4nc5ncccc5[nH]4)nnc3s2)c(O)c1,98.5% (inactive)
15,O=c1oc2ccc(-c3ccc(F)cc3F)cc2c(=O)n1-c1ccc(Cl)c(C(F)(F)F)c1,3.84% (active)
16,O=C1NC(=O)C(=Cc2cn(Cc3cn(Cc4ccc(Cl)cc4Cl)nn3)c3ccccc23)C(=O)N1,98.3% (inactive)
17,COc1ccc2sc3c(NCCCN)nc4ccccc4c3c(=O)c2c1,-54.6% (active)
18,O=C1NC(=S)NC(=O)C1=Cc1cn(Cc2cn(Cc3cccc4ccccc34)nn2)c2ccccc12,97.2% (inactive)
19,O=Cc1c(OCc2cnnn2CC(=O)Nc2ccc(Br)cc2)ccc2ccccc12,88.7% (inactive)
20,O=C(Nc1ccsc1C(=O)NC1CCCCC1)c1ccc(F)cc1,107% (inactive)

# Reference: PubChem BioAssay (NCI)
